# Bioassay records from PubChem.
# S1P3 antagonist: S1P3 receptor antagonists, primary screen, cell-based; CHO S1P3 NFAT-BLA reporter, FRET fluorescence, antagonist mode; AID 485, 2006; inhibition, % at 4.98 µM; 170,000 compounds, 0.27% hits;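 active = inhibition above the plate cutoff, the mean inhibition of test wells on that plate plus 3 SD, cut at about 28% in these data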;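 note: cells challenged with S1P at its EC80 of 0.8 µM; blue over green emission ratio from cleaved BLA substrate after 4 h stimulation; 0% = S1P-stimulated wells and 100% = unstimulated DMSO-only wells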
# EP2 mod: EP2 receptor modulators, cAMP readout, primary screen, cell-based, HTRF cAMP, PGE2 stimulation. EP2-expressing cells, cAMP HTRF FRET, PGE2 co-stimulation. induction, % at 25 µM. 260,000 compounds, 0.83% hits. AID 940, 2007. Prostaglandin E2 receptor EP2 subtype (Homo sapiens), P43116;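 active = compounds whose cAMP rise, as percent of the full-agonist control response, exceeds 60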;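 note: rat C6 glioma line stably carrying human EP2 under a CMV promoter; the protocol text gives 20 µM as final concentration; 100% = response of wells given 1 µM PGE2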
# Target sequence (P43116 whole entry, looked up): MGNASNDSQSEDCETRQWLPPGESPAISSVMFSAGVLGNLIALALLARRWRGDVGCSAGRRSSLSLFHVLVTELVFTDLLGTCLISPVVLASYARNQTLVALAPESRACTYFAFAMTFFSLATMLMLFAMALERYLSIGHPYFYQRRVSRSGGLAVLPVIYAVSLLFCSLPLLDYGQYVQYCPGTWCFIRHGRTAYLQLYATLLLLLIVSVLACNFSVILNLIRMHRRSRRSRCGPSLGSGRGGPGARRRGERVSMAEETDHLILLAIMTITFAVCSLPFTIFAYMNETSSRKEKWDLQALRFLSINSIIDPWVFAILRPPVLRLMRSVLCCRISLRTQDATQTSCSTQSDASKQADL
# S1P4 antag: S1P4 receptor antagonists, primary screen, cell-based | inhibition, % at 4.98 µM | 220,000 compounds, 0.26% hits | S1P4-expressing cells, antagonist mode, reporter read-out; in the data active = inhibition above about 29%;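 note: 0% = wells stimulated with agonist and 100% = vehicle wells without agonist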
# S1P4 ag: S1P4 receptor agonists, primary screen, cell-based; AID 1509, 2009; 220,000 compounds, 0.35% hits; activation, % at 4.98 µM; S1P4-expressing cell line, agonist reporter assay; in the data active = activation above about 11%;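 note: 0% = DMSO vehicle and 100% = reference agonist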
# EP2 antag: human EP2 receptor antagonists, primary screen, TR-FRET cAMP, C6 glioma cells | inhibition, % at 25 µM | C6 glioma cells expressing human EP2; cells stimulated with saturating PGE2 | 260,000 compounds, 0.52% hits | Prostaglandin E2 receptor EP2 subtype (Homo sapiens), P43116 | AID 1422, 2008;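 active = percent inhibition above 40 after rounding to a whole number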;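 note: rat C6 glioma host cells with rolipram phosphodiesterase inhibitor present; the protocol text gives 20 µM as final concentration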
# EP2 cAMP induct: cAMP induction in EP2, EP4, beta2-AR and parental cells, confirmation, counter-screen for EP2 modulator project, cell-based, five parallel assays, C6 glioma, HEK293; shares compounds with EP2 mod; cAMP HTRF induction; plus low (about EC15) PGE2 agonist; calls only at 20 µM (by protocol); 1,300 compounds, 47% hits; AID 1080, 2008;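 active = cAMP induction above 50% in the main assay while under 30% in all four parallel counter assays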;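 note: rat C6 glioma cells stably expressing human EP2 receptor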
# The depositor's hits bear a star; i = inactive; x = no result given; + = active, no number; ! = a repeat was not active. An excerpt weighted towards active compounds, which were near 1.9% of everything screened.
SMILES,S1P3 antagonist,EP2 mod,S1P4 antag,S1P4 ag,EP2 antag,EP2 cAMP induct
O=C(CSc1ncnc2c1oc1ccccc12)Nc1ccccc1C(F)(F)F,-12,79*,-4,1,11,i
CCn1c2ccc(F)cc2c2nc3ccccc3nc21,-8,40,-13,-1,6,i
CC1(C)CC(N(Cc2ccncc2)Cc2cccnc2)CC(C)(C)N1,x,4,x,x,9,x
C/C(=C\C(=O)c1cccnc1)NNC(=O)c1ccc(C)cc1,x,-11,x,x,10,x
O=C(CN1C(=O)COc2ccccc21)Nc1ccc(Cl)cc1,x,2,x,x,8,x
Cc1cnn(-c2nc(-c3ccccc3)cc(-c3ccccc3)n2)c1,-5,67*,0,1,5,+
CC1CN(c2nc3ccccc3cc2-c2ccccc2)CC(C)O1 (centres undefined),-8,67*,-6,1,5,+
CC(C)N(CCNC(=O)c1oc(=O)c2ccccc2c1-c1ccccc1)Cc1ccco1,-8,69*,-2,8,10,i
CC(=O)Nc1ccc(-n2nnnc2SCC(=O)Nc2nc(-c3ccc(Cl)cc3)cs2)cc1,x,-74,x,x,24,x
CCCCNc1nc(N(C)c2ccccc2)nc(-n2ccnc2)n1,19,77*,-8,2,2,+
COc1ccc2cc(C(=O)NCc3ccccc3)c(=Nc3ccc(C(=O)O)cc3)oc2c1,2,20,-6,2,5,x
N#CC(c1ccc(F)cc1)c1ccc(C(=O)c2ccccc2)cc1 (centres undefined),x,2,-5,0,9,x
Oc1ccccc1-c1nc(N2CCCC2)c2ccccc2n1,x,75*,2,3,8,i
COc1ccc(S(=O)(=O)N2CCC(C(=O)Nc3cccc(Cl)c3Cl)CC2)cc1,x,-74,x,x,11,x
CC(C)C(=O)Nc1cccc(C(=O)OCC(=O)c2cccs2)c1,x,-26,x,x,18,x
N#Cc1sc2nc(N3CCCCC3)c3c(c2c1N)CCCC3,x,73*,-19,-1,17,+
CNC(=O)c1nnsc1S(=O)c1ccc(Cl)cc1 (centres undefined),-18,-84,14,-2,29,x
CCOc1ccc(-c2nnc3n2N=C(c2ccc(OC)cc2)CS3)cc1,x,75*,1,-1,3,+
CC1=NOC(=O)/C1=C\c1ccc2c(c1)OCO2,-17,-69,-8,4,15,x
COc1ccc(-n2c(COc3cccc4ccccc34)nnc2SCC#N)cc1,x,7,-12,4,10,i
CCOC(=O)C1=C(C)NC(C)=C(C(=O)OC)C1c1cccc(Cl)c1Cl (centres undefined),-16,65*!,8,1,9,i
O=C(NCC1Cc2ccccc2O1)c1cc2ccccc2oc1=O (centres undefined),x,-47,x,x,8,x
Cn1c(=O)[nH]c(=O)c2c1nc(CN1CCN(c3ccccc3F)CC1)n2CCCc1ccccc1,5,85*,-26,-2,12,i
Cc1cc2cc(C)c3nnc(SCC(=O)c4ccc(F)cc4)n3c2cc1C,x,30,x,x,12,x
Fc1cccc(-c2cc3nccc(C4CCCNC4)n3n2)c1 (centres undefined),x,14,x,x,3,x
SMILES,S1P3 antagonist,EP2 mod,S1P4 antag,S1P4 ag,EP2 antag,EP2 cAMP induct
S=C(NCCc1ccccc1)N1CCC(c2nc3ccccc3[nH]2)CC1,x,-78,x,x,12,x
Cc1ccc(-n2nc3c(c2NC(=O)c2ccc(Br)o2)CSC3)c(C)c1,x,52,8,1,5,i
COc1ccc2c(CC(=O)O)cc(=O)oc2c1,-8,20,8,0,7,x
Cc1ccc2oc(=O)n(CC(=O)NCCCc3ccc(F)cc3)c2c1,x,-77,x,x,8,x
CC(C)(C)c1ccc(NC(=O)Nc2ccc(F)cc2)cc1,10,-58,-5,2,8,x
CN=C1CC(SC)=C1c1ccc(C)cc1,x,72*,-7,-2,56*,+
Cc1cc(-c2cncnc2C2CCCN(CC(=O)NCc3ccc4c(c3)OCO4)C2)on1 (centres undefined),x,-25,x,x,x,x
CCn1c(=N)c(C(=O)OC)cc2c(=O)n3ccccc3nc21,-20,x,x,x,x,x
CCOC(=O)C1=C(C)N(C)C(C)=C(C(=O)OCC)C1c1ccsc1,-4,72*,0,1,9,+
COc1ccc(-c2csc3nc(C)nc(N4CCC(C)CC4)c23)cc1OC,-17,70*,-11,-1,12,i
CCc1cc2cc3c(cc2nc1SCC(=O)N1CCc2ccccc2C1)OCO3,x,14,x,x,7,x
Cc1oc(-c2ccccc2)cc1C(=O)Nc1cccc(/C=C/C(=O)O)c1,1,92*,-28,-1,9,+
Cn1cc(C(O)CN2CCN(c3ccccn3)CC2)c2ccccc21 (centres undefined),x,-57,x,x,5,x
O[C@@H]1CNCC[C@H]1c1ccccc1,x,7,x,x,4,x
Cc1ccccc1C(=O)N1CCc2cc(-c3nc(NC(=O)Cc4ccc5c(c4)OCO5)sc3C)ccc21,-5,14,-15,-1,8,x
CC(=O)Nc1nc(=O)c2ccccc2s1,-11,8,6,1,7,x
COc1ccc(-c2cc(-c3n[nH]c(=S)n3-c3cccc4ccccc34)[nH]n2)cc1,-4,67*,-5,1,4,i
COc1ccc(Cn2c3ccc(OC)cc3c3nc4ccccc4nc32)cc1,-5,-15,-13,2,5,x
CCn1ncc(Cl)c1C(=O)Nc1cc(Cl)ccc1Cl,2,70*,-14,-1,7,+
CCOC(=O)C1=NN(c2cccc(C)c2)C2(S1)SC(C(C)=O)=C(C)N2c1ccccc1 (centres undefined),x,78*,-7,1,2,+
O=C(N/N=C/c1cn(-c2cccs2)nc1-c1ccccc1)c1ccccc1O,-2,-61,1,-1,31,x
CCOC(=O)C1=C(C)OC(N)=C(C#N)C1c1ccsc1 (centres undefined),-13,15,0,1,9,x
CCOC(=O)c1c(/N=C/C2C(=O)CCCC2=O)sc2c1CCCC2,9,52,-6,0,3,i
CCOC(=O)c1[nH]c2ccc(OC)cc2c1NS(=O)(=O)c1ccc(Cl)s1,3,96*,-6,2,4,+
CCCOP(=O)(OCCC)C(Nc1cccc(C(F)(F)F)c1)c1ccc(C)cc1 (centres undefined),x,68*,-16,-1,4,i
CSc1nc(Sc2ccccc2Cl)c2ccccc2n1,x,67*,-15,-2,18,i
Cc1ccc(S(=O)(=O)NCC(=O)OCN2C(=O)c3ccccc3C2=O)cc1,x,67*,-10,0,8,i
